Records with an inconclusive call do not appear. The source made the active and inactive calls. Unless noted, calls follow the shape of the dose curve; as a rule, active = well fitted curve in either direction with a large enough effect (not every such curve was filed as active); inconclusive = small, poorly fitted or top-dose-only effect, or another doubt; inactive = flat fitted curve, though single readings scatter.
Key:
[1] = target: Lysosomal acid glucosylceramidase (Homo sapiens) (UniProt P04062); experiment: Glucocerebrosidase-p2 (AID 348; in the data active = potency below about 10 µM; also: potency is read from the fitted curve at half-maximal effect); conditions: purified GBA, blue fluorogenic substrate, 40 min
Summary of the method: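 Normal human glucocerebrosidase (0.2 nM) with blue fluorogenic substrate (80 uM final) in citrate/phosphate pH 5.9 with 10mM sodium taurocholate, 0.01% tween-20; 40 min RT, NaOH/glycine stop; fluorescence Ex 365/Em 440; AC50 from a titration from 0.6 nM upwards.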

[2] = AP1 Signaling Pathway (AID 357); conditions: ME-180 AP-1-bla reporter, EGF-induced, beta-lactamase ratio, 5 h; at 7.69 µM (top of the series) unless noted;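 also: ME-180 reporter cells stimulated with EGF at its EC50 level; % is scaled to controls: 0 for no effect and ±100 for the full control effect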
Summary of the method: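 First, ME-180 AP-1-bla cells were cultured overnight at 37 °C in low-serum Opti-MEM. Next, titrated compounds with EC50 EGF were incubated 5 hours. Finally, CCF4 was added for 2.5 hours and the 460/530 nm ratio recorded.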

[3] = target: Cytochrome P450 1A2 (Homo sapiens) (UniProt P05177); experiment: p450-cyp1a2 (AID 410; calls by dose curve;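 also: -100% = full effect of reference inhibitor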); conditions: recombinant CYP1A2, luciferin-ME demethylation, luminescence; series mostly up to 57 µM
Summary of the method: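 O-Demethylation of luciferin 6' methyl ether by human CYP1A2 is monitored as luciferase luminescence. Substrate sits at Km (100uM); enzyme is 20nM. Values are scaled to 57 uM furafylline as maximal inhibition.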

[4] = Stat Signaling Pathway (AID 446); conditions: ME-180 (cervical carcinoma) SIE beta-lactamase reporter, IL-6 stimulated, 5 h; at 7.69 µM (top of the series) unless noted;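 also: ME-180 cervical cancer cells given 40 pM IL-6 alongside compound; SIE-controlled beta-lactamase reporter measured as 460/530 nm FRET emission ratio; % is scaled to controls: 0 for no effect and ±100 for the full control effect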
Summary of the method: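 Emission at 460 and 530 nm (excitation 405 nm) reports SIE-controlled beta-lactamase in ME-180 cells. Cells received compound with 40 pM IL-6 for 5 hrs at 37 C; data scaled between 300 pM IL-6 and 125 nM JAK-inhibitor controls.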

[5] = target: Glucocorticoid receptor (Homo sapiens) (UniProt P04150); experiment: GR-EFC Redistribution (AID 451; calls by dose curve; also: potency is read from the fitted curve at half-maximal effect); conditions: CHO-K1 GR-EFC translocation, beta-gal luminescence, 2 h
Summary of the method: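 CHO-K1 cells expressing nuclear EA and GR-ED fragments of b-gal; compounds titrated up to 46 uM final, 2 h at 37 C. GR nuclear translocation read as complemented b-gal luminescence after 1 h RT detection.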

[6] = target: Mitogen-activated protein kinase 10 (Mus musculus) (UniProt Q61831); experiment: JNK3 AlphaScreen Assay (AID 530); conditions: JNK3 lysate, c-Jun phosphorylation; series mostly up to 57.1 µM;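 also: kinase came from lysate of stimulated human HepG2 cells; signal reports phosphorylation of biotinylated GST-cJun 1-79 at Ser73 with 10 µM ATP; % is scaled to controls: 0 for no effect and ±100 for the full control effect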
Summary of the method: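 Activity was read by AlphaScreen after JNK3-containing HepG2 lysate (cytokine pre-activated) phosphorylated biotinylated GST-cJun with 10 uM ATP at room temperature. Phospho-Ser73 cJun antibody with Protein-A acceptor beads provided detection.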

[7] = target: 3',5'-cyclic-AMP phosphodiesterase 4B (Homo sapiens) (UniProt Q07343); experiment: qHTS Assay for Inhibitors of PDE-IV (AID 607; active = well fitted activation curve with a large enough effect in the main read-out, with a control signal flat, not every such curve was filed as active; also: % of control where 0% means no effect); conditions: HEK293 ACTOne CNG channel cells, membrane potential fluorescence; series mostly up to 22.9 µM
Summary of the method: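 The readout is membrane depolarisation from a cAMP-sensing CNG channel, detected with a potential dye at ex 535/em 590. Cells were HEK293-derived (endogenous PDE-IV) at 1000 cells/well, titrated up to 22.9 uM final.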

[8] = target: Cytochrome P450 2D6 (Homo sapiens) (UniProt P10635); experiment: qHTS Assay for Inhibitors and Substrates of Cytochrome P450 2D6 (AID 891; active = well fitted curve in the direction sought with a large enough effect; an effect the other way counts as inactive or inconclusive; also: potency is read from the fitted curve at half-maximal effect; nearly all actives have a fitted effect of over 60% in size); conditions: recombinant CYP2D6, luciferin-ME EGE luminescence; series mostly up to 57.1 µM
Summary of the method: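 Luminescent read-out of luciferin formed by 5 nM human CYP2D6 demethylating 30 uM Luciferin-ME EGE (Km level) over 60 min at room temperature after NADPH regeneration addition. Data normalized to full inhibition by 1.43 uM quinidine.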

[9] = qHTS Assay for Lipid Storage Modulators (AID 1519; calls by dose curve); conditions: Drosophila S3 cells, BODIPY lipid droplet/cell ratio, laser cytometry, cells loaded with oleic acid; for activity change, negative = inhibition: at 57.5 µM (top of the series)
Summary of the method: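 Cells seeded at 5,000 per well were treated with compounds over a concentration series and loaded with oleic acid (400 uM, as added). Lipid droplet fluorescence (488 nm excitation, 500-530 nm channel) was read by laser-scanning cytometry and normalized to 20 uM Triacsin C.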

[10] = Primary qHTS for small molecule stabilizers of the endoplasmic reticulum resident proteome: Secreted ER Calcium Modulated Protein (SERCaMP) assay (AID 1508630; active = well fitted curve in the direction sought with a large enough effect; an effect the other way counts as inactive or inconclusive; also: % is scaled to controls: 0 for no effect and ±100 for the full control effect); conditions: SH-SY5Y GLuc-SERCaMP (Gaussia luciferase released on ER calcium loss) secretion, thapsigargin, luminescence; series mostly up to 38.4 µM
Summary of the method: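 The SH-SY5Y reporter protocol was run at 3 concentrations up to 38.3 uM (primary) or 11 concentrations (follow-up): 16 h compound, 100 nM thapsigargin for 4 h, then extracellular luciferase luminescence.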

[11] = target: Cytochrome P450 3A4 (Homo sapiens) (UniProt P08684); experiment: qHTS Assay for Activators of Cytochrome P450 3A4 (AID 885; active = well fitted curve in the direction sought with a large enough effect; an effect the other way counts as inactive or inconclusive; also: nearly all actives have a fitted effect of over 65% in size); conditions: recombinant CYP3A4, Luciferin-PPXE luminescence, 60 min; series mostly up to 57.1 µM
Summary of the method: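 Activators are scored by enhanced luminescence from CYP3A4 conversion of luciferin-PPXE (25uM, equal to KM) to luciferin, after 60 min at RT with an NADPH-regenerating system.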

[12] = NFAT Signaling Pathway (AID 444); conditions: Jurkat NFAT-bla M1, carbachol, beta-lactamase ratio, 5 h; at 7.69 µM (top of the series) unless noted
Summary of the method: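 Jurkat cells with NFAT-driven β-lactamase reporter and co-expressed M1 receptor, stimulated with carbachol (final 1 uM, ~EC50), compound titration, 5 h at 37 °C. CCF4 loaded 1 h at RT; 460/530 nm ratio gave %activity and AC50.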

[13] = target: Glucocorticoid receptor (Homo sapiens) (UniProt P04150); experiment: GR-GFP Redistribution (AID 450;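 active = compounds whose dose series gives a full or clear partial fitted curve of increased nuclear translocation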; also: potency is read from the fitted curve at half-maximal effect); conditions: U2OS GR-GFP nuclear translocation, laser cytometry, 2 h
[14] = target: Cytochrome P450 3A4 (Homo sapiens) (UniProt P08684); experiment: qHTS Assay for Inhibitors and Substrates of Cytochrome P450 3A4 (AID 884; active = well fitted curve in the direction sought with a large enough effect; an effect the other way counts as inactive or inconclusive; also: potency is read from the fitted curve at half-maximal effect; nearly all actives have a fitted effect of over 50% in size); conditions: recombinant CYP3A4, Luciferin-PPXE luminescence; series mostly up to 57.1 µM
Summary of the method: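 Luminescent readout of luciferin produced by CYP3A4 (20 nM) dealkylation of Luciferin-PPXE, 25 uM (its KM). NADPH-driven reaction ran 60 min at RT after 10 min compound preincubation; data scaled to 57 uM ketoconazole as 100% inhibition.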

[15] = measured here: cell count channel max response
[16] = measured here: lipid channel max response

Sequence of Glucocorticoid receptor (Homo sapiens) (P04150 whole entry, looked up, the tested form may be a part): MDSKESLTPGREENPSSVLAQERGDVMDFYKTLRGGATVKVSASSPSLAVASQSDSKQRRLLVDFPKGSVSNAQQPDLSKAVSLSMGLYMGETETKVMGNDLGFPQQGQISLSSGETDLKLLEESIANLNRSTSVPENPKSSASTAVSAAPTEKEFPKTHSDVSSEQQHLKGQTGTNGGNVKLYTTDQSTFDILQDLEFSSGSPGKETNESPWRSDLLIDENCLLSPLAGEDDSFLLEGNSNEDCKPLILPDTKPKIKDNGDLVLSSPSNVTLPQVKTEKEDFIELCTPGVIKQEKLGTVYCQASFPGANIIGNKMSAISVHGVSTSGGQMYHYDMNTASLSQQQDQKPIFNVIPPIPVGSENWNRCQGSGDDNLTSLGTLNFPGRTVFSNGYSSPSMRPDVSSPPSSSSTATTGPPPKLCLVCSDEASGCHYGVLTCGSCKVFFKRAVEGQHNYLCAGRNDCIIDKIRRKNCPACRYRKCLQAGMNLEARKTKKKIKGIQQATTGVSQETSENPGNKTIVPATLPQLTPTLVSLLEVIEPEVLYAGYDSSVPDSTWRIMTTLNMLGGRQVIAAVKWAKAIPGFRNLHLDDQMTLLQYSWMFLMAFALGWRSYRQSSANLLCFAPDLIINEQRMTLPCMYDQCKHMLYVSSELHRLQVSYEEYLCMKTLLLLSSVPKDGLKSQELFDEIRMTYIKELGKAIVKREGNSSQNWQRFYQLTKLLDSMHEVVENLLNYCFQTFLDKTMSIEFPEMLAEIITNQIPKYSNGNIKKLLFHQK
Sequence of 3',5'-cyclic-AMP phosphodiesterase 4B (Homo sapiens) (Q07343 whole entry, looked up): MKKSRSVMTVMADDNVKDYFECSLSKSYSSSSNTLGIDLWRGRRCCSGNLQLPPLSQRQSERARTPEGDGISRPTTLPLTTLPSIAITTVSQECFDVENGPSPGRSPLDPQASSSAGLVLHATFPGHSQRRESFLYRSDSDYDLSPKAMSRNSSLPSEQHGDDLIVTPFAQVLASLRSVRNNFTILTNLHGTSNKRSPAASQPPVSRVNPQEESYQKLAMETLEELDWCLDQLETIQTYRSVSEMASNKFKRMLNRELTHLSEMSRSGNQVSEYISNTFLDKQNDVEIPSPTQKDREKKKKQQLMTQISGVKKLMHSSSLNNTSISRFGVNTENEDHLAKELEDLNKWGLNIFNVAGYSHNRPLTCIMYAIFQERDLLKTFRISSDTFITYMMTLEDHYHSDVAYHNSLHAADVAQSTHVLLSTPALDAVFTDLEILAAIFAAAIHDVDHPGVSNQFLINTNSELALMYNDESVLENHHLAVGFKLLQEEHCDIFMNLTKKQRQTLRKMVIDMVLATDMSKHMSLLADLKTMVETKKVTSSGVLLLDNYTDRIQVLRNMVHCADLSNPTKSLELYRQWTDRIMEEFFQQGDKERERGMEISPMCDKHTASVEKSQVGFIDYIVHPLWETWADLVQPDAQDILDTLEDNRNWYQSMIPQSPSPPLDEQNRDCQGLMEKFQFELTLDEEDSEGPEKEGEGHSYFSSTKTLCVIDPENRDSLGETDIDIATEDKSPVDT
Sequence of Lysosomal acid glucosylceramidase (Homo sapiens) (P04062 whole entry, looked up): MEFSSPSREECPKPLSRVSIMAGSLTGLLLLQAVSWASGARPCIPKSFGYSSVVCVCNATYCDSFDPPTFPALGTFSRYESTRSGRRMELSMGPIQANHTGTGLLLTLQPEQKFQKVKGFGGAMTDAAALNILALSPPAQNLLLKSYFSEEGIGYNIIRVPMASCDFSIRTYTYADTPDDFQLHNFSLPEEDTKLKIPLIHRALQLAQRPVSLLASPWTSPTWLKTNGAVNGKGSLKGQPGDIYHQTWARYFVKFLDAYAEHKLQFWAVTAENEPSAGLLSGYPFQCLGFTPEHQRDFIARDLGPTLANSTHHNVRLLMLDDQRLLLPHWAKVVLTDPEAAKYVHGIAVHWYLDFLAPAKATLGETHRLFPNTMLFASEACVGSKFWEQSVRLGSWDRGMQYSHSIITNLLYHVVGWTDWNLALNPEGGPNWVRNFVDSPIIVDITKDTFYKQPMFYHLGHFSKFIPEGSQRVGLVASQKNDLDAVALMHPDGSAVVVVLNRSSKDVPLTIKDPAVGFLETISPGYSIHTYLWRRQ
Sequence of Cytochrome P450 3A4 (Homo sapiens) (P08684 whole entry, looked up): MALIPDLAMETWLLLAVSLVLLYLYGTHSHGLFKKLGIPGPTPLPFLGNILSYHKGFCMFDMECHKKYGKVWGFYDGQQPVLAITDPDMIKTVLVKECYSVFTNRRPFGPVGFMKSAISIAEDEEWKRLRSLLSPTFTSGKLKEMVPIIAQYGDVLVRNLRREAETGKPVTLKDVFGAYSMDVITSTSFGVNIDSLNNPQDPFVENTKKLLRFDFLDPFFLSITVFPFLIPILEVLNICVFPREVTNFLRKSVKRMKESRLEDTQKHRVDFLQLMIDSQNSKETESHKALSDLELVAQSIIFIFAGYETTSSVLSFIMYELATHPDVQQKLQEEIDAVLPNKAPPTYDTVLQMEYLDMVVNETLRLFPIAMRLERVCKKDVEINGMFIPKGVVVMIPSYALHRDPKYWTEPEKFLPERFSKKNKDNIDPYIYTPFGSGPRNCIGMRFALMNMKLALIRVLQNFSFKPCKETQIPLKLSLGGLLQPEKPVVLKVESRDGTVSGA
Sequence of Cytochrome P450 1A2 (Homo sapiens) (P05177 whole entry, looked up): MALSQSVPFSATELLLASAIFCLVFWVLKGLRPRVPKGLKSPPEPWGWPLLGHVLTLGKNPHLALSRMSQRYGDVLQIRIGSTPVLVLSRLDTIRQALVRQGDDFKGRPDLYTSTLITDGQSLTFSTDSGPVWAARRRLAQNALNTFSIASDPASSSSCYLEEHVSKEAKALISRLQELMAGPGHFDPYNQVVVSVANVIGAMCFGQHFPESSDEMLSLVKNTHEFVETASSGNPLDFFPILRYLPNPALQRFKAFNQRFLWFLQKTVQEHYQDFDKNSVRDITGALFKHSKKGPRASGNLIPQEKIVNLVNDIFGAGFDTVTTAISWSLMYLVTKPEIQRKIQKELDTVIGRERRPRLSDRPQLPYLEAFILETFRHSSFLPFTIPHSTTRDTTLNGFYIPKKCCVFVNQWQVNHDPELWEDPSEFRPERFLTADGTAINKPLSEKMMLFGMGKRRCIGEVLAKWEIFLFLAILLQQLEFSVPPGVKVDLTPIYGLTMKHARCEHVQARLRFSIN
Sequence of Cytochrome P450 2D6 (Homo sapiens) (P10635 whole entry, looked up): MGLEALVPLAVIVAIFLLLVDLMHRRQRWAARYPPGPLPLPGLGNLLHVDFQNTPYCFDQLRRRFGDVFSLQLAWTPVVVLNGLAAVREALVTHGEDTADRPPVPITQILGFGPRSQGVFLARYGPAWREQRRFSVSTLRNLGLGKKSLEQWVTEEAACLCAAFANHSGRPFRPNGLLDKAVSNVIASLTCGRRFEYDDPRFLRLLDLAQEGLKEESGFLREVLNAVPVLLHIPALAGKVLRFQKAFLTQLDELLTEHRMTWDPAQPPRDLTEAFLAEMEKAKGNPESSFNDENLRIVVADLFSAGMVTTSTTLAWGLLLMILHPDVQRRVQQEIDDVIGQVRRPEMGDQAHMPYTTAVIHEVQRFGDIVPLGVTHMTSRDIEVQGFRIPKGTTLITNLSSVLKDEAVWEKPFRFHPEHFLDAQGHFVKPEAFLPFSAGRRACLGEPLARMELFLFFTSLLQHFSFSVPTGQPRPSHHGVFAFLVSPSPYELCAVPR

Row | SMILES | Potency [1] | activity change, negative = inhibition [2] | Potency [3] | activity, negative = inhibition [4] | Potency [5] | Potency [6] | Potency [7] | Potency [8] | activity change, negative = inhibition [9] | max response [9, 15] [%] | max response [9, 16] [%] | outcome [10] | Potency [11] | activity change, negative = inhibition [12] | Potency [13] | Potency [14]
1 | COc1ccccc1CN1CCC2(CC1)CCN(C(=O)c1cccn1C)CC2 | > 11.4 µM (inactive) | 6.08% (inactive) | inactive | -5.76% (inactive) | > 46 µM (inactive) | inactive | inactive | 3.98 µM (active) | -1.94% (inactive) | 8.14 | 8.04 | inactive |  |  |  | 
2 | COc1ccccc1CN1CCCC2(CCN(C(=O)c3ccco3)CC2)C1 | > 11.4 µM (inactive) | -11.6% (inactive) | inactive | -1.13% (inactive) | > 46 µM (inactive) | inactive | inactive | 2.51 µM (active) | 2.54% (inactive) | 5.74 | 11.8 | inactive | inactive |  |  | 
3 | COc1ncc2nc(-c3cn(C)c4ccccc34)c(=O)n(Cc3ccc(F)cc3)c2n1 | > 11.4 µM (inactive) | 10.6% (inactive) |  | 20.2% (inactive) | > 46 µM (inactive) |  | inactive |  | 3.02% (inactive) | 18.8 | 23.9 | inactive | inactive | -4.65% (inactive) | > 9.22 µM (inactive) | 6.31 µM (active)
4 | CS(=O)(=O)N1CCC2(CC1)CN(C(=O)Nc1cccc(F)c1)C2 | > 11.4 µM (inactive) | 0.393% (inactive) |  | 13.3% (inactive) | > 46 µM (inactive) | inactive | inactive |  | 5.56% (inactive) | 15.2 | 24.9 | inactive |  | 3.65% (inactive) |  | 

From PubChem BioAssay (NCATS)
